Data on 25 molecules can be found in PubChem BioAssay (NCATS).

For test [1], the target named is Cytochrome P450 2D6 (Homo sapiens) (UniProt P10635). Nature of the test: Cytochrome P450 family 2 subfamily D member 6 (CYP2D6) small molecule antagonists: luciferase biochemical (cell-free) qHTS assay (AID 1645840; active = well fitted curve in the direction sought with a large enough effect in the repeat runs; an effect the other way counts as inactive or inconclusive; also: nearly all actives have a fitted effect of over 55% in size; also: potency is read from the fitted curve at half-maximal effect; as to activity change, negative = inhibition: series mostly up to about 57 µM; % is scaled to controls: 0 for no effect and ±100 for the full control effect). Put shortly:
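P450-Glo CYP2D6 system: proluciferin substrate converted by enzyme to luciferin, read by luminescence proportional to activity. Enzyme-substrate mix with compound 10 min at room temperature, then NADPH regeneration 1 h before detection reagent.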
On the technique in general: In qHTS, concentration-response curves come from the screen itself.

The next test concerns the target Papain (Carica papaya) (UniProt P00784). The experiment in a line: Primary qHTS assay for inhibitors of the protease papain (AID 1645873).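 Also: papain turnover of Z-FR-AMC read as the AMC fluorescence gain over 10 min; series mostly up to about 50 µM; % is scaled to controls: 0 for no effect and ±100 for the full control effect.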
Test [2] can be described thus: Primary qHTS for inhibitors of nuclear receptor binding SET domain protein 2 (NSD2) in an isogenic RCH-ACV NSD2 p.E1099K mutant (9B) (AID 1645876). Also: nearly all actives have a fitted effect of over 70% in size. Also: potency is read from the fitted curve at half-maximal effect. As to activity change, negative = viability loss: % is scaled to controls: 0 for no effect and ±100 for the full control effect.
Test [3] is described as follows: Primary qHTS for inhibitors of nuclear receptor binding SET domain protein 2 (NSD2) in an RCH-ACV wild type WT cells (2C) (AID 1645877). Also: nearly all actives have a fitted effect of over 70% in size. Also: potency is read from the fitted curve at half-maximal effect. As to activity change, negative = cell killing: % is scaled to controls: 0 for no effect and ±100 for the full control effect.
Test [4] deals with Cytochrome P450 2C9 (Homo sapiens) (UniProt P11712). The experiment in a line: Cytochrome P450 family 2 subfamily C member 9 (CYP2C9) small molecule antagonists: luciferase biochemical (cell-free) qHTS assay (AID 1645842; active = well fitted curve in the direction sought with a large enough effect in the repeat runs; an effect the other way counts as inactive or inconclusive; also: series mostly up to about 57 µM; % is scaled to controls: 0 for no effect and ±100 for the full control effect; nearly all actives have a fitted effect of over 55% in size). Put shortly:
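P450-Glo CYP2C9 system: proluciferin substrate with enzyme in mix containing 0.4% BSA, 10 min at room temperature, then NADPH regeneration solution added and incubated 1 h at 37C. Detection reagent stopped reaction; luminescence read after 20 min as RLU.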

The target in test [5] is Rap guanine nucleotide exchange factor 3 (Homo sapiens) (UniProt O95398). The experiment in a line: Confirmatory qHTS for antagonist of cAMP-regulated guanine nucleotide exchange factor 3 (EPAC1) (AID 1645880). Also: nearly all actives have a fitted effect of over 55% in size. Also: potency is read from the fitted curve at half-maximal effect. Put shortly:
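Released BODIPY-GDP fluoresces less than Rap1-bound BODIPY-GDP; the signal is followed at 480/540 nm at 5-min intervals over 30 min, after 5 min at room temperature. Reactions contain 100 nM EPAC1, 250 nM RAP1B-BODIPY-GDP and 50 uM GDP; results are normalized to ATA and DMSO.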

The target is the same in test [6]. Nature of the test: Confirmatory qHTS for agonist of cAMP-regulated guanine nucleotide exchange factor 3 (EPAC1) (AID 1645881).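 Also: EPAC1 catalysed release of BODIPY-GDP from Rap1B seen as fluorescence loss; 100% = effect of cAMP agonist control; nearly all actives have a fitted effect of over 75% in size.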
Test [7] addresses Rap guanine nucleotide exchange factor 4 (Homo sapiens) (UniProt Q8WZA2). The experiment in a line: Confirmatory qHTS for agonist of cAMP-regulated guanine nucleotide exchange factor 4 (EPAC2) (AID 1645884).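 Also: nucleotide exchange releases bodipy-GDP from Rap1 and this lowers its fluorescence; % is scaled to controls: 0 for no effect and ±100 for the full control effect; nearly all actives have a fitted effect of over 65% in size.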

The structures appear in SMILES notation. Where “and” joins values, the source holds several entries; their conditions need not be identical. Equal entries are not always repeated. Results filed as inconclusive are left out. A number with no mark means an inactive call. Calls of active or inactive are those of the source. Unless noted, calls follow the shape of the dose curve; as a rule, active = well fitted curve in the direction sought with a large enough effect; inconclusive = small, poorly fitted or top-dose-only effect, or another doubt; inactive = no such curve, though single readings can be large; an effect the other way counts as inactive or inconclusive.

Chain of Papain (Carica papaya) (P00784 whole entry, looked up, the tested form may be a part): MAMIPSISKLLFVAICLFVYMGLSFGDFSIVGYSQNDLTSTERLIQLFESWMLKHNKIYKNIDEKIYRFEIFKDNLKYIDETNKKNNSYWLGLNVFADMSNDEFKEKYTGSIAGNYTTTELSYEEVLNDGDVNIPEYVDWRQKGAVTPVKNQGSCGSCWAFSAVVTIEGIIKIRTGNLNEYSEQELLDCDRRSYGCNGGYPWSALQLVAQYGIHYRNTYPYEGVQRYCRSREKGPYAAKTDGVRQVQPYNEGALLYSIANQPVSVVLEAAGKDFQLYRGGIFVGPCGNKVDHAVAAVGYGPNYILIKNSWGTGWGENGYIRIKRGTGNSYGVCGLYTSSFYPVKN
Chain of Rap guanine nucleotide exchange factor 3 (Homo sapiens) (O95398 whole entry, looked up): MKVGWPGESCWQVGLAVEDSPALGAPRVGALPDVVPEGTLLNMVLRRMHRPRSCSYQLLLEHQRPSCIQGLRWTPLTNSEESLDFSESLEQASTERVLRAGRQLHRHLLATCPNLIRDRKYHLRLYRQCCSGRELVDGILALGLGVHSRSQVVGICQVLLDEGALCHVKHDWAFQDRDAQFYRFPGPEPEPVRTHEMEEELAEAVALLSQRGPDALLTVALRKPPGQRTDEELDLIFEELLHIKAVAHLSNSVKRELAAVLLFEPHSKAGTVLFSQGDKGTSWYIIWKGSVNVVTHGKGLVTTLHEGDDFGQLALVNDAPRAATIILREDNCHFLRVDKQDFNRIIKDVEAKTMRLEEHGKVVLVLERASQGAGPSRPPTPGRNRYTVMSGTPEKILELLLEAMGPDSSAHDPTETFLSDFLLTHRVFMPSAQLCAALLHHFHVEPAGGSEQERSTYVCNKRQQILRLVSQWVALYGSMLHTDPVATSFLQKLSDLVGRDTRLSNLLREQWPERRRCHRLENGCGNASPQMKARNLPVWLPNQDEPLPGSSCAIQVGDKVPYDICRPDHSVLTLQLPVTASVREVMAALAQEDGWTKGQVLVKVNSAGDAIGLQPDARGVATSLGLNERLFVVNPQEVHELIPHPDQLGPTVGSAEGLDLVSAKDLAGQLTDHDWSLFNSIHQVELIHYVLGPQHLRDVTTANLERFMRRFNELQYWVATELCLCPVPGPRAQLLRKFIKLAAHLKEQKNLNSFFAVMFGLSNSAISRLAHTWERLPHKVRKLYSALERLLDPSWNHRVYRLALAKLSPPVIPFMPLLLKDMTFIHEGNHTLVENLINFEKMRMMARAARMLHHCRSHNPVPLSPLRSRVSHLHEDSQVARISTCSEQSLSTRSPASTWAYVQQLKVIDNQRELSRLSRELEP
Chain of Cytochrome P450 2C9 (Homo sapiens) (P11712 whole entry, looked up): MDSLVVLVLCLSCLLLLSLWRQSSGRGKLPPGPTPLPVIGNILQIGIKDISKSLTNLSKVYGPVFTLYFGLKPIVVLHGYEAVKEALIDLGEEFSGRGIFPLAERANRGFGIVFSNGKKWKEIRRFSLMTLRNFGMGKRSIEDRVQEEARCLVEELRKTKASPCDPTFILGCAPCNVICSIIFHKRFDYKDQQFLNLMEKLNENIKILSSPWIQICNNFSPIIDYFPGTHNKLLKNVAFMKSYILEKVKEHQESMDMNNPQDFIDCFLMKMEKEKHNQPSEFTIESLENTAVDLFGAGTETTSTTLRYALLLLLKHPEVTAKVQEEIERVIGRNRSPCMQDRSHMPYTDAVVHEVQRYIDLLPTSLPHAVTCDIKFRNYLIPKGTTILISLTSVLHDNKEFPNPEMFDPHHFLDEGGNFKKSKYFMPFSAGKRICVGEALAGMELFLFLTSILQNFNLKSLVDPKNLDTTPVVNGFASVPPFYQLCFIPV
Chain of Cytochrome P450 2D6 (Homo sapiens) (P10635 whole entry, looked up): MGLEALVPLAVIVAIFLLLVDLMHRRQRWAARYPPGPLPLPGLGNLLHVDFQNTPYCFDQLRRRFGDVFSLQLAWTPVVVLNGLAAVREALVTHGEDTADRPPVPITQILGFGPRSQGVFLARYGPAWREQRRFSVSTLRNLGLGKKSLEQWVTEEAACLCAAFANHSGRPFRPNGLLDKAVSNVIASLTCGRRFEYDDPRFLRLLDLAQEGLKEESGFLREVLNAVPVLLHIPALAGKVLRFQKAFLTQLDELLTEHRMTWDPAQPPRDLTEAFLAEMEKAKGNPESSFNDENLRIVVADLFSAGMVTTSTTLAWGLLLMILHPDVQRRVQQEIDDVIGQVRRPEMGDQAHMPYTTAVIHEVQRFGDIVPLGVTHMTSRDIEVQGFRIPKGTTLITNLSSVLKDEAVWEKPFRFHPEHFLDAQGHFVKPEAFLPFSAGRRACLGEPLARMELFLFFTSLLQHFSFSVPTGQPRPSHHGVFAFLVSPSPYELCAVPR
Chain of Rap guanine nucleotide exchange factor 4 (Homo sapiens) (Q8WZA2 whole entry, looked up): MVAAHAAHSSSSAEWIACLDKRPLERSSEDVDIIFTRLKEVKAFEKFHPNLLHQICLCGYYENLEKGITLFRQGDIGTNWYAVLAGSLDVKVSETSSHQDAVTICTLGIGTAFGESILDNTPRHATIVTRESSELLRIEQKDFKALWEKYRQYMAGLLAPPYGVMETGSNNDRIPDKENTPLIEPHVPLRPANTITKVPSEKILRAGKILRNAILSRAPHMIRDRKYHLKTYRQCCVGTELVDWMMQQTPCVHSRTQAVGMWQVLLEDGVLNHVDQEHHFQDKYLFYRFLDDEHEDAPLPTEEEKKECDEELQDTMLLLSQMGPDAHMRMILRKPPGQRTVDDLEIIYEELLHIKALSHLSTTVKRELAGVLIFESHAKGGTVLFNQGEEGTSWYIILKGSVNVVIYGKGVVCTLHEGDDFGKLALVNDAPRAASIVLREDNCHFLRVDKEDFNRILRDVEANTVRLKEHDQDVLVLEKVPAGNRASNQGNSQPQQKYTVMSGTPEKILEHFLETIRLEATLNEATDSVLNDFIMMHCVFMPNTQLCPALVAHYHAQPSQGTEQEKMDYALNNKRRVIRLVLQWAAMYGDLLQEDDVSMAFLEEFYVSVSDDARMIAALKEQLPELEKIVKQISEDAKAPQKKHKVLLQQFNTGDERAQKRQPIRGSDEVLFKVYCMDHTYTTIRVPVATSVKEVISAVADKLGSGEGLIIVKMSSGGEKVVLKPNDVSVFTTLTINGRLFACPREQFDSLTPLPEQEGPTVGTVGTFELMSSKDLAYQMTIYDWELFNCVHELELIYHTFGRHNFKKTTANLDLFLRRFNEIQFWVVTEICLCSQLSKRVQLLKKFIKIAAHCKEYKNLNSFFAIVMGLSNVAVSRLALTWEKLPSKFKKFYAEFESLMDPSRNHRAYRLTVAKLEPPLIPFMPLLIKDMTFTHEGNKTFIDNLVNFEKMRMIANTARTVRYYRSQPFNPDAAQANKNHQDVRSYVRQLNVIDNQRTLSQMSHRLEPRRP

For the molecule `CSc1ccc2c(c1)C(N1CCN(C)CC1)Cc1ccccc1S2` (centres undefined), the Potency is 0.55 µM (active) in test [1], 23.7 µM (active) in test [2] and 15 µM (active) in test [3]. The Potency entry in the test with Papain (Carica papaya) was “inactive”.

As to `C[C@]12C[C@H](O)[C@H]3[C@@H](CCC4=CC(=O)CC[C@@]43C)[C@@H]1CC[C@@H]2C(=O)CO`, the Potency result (in test [1]; with Papain (Carica papaya)) was “inactive” each time.

Take `OC[C@H]1O[C@@H](O[C@@H]2[C@@H](CO)O[C@](O)(CO)[C@H]2O)[C@H](O)[C@@H](O)[C@H]1O`: the Potency entry in test [1], in test [2] and in test [3] was “inactive” each time.

`Nc1ccc(S(=O)(=O)NC(=O)c2ccccc2)cc1`: the Potency result in test [1], in test [2] and in test [3] was “inactive” throughout.

Consider `CC1=C(C/C=C(\C)CCC[C@H](C)CCC[C@H](C)CCCC(C)C)C(=O)c2ccccc2C1=O`, for which the Potency result in test [1], in test [2] and in test [3] was “inactive” throughout.

On to `CC(C)(O)c1ccccc1CC[C@@H](SCC1(CC(=O)O)CC1)c1cccc(/C=C/c2ccc3ccc(Cl)cc3n2)c1`, for which the Potency result in test [1], in test [4], in test [2], in test [3], in test [6] and in test [7] was “inactive” throughout. Also, the Potency in test [5] is 25 µM (active).

Consider `O=C(O)c1ccccc1-c1ccc(C(F)(F)F)cc1`, for which the Potency entry in test [1], in test [4], in test [2] and in test [3] was “inactive” in each case.

For `COc1ccc2cc1Oc1cc3c(cc1OC)CC[N+](C)(C)[C@H]3Cc1ccc(cc1)Oc1c(OC)c(OC)cc3c1[C@@H](C2)[N+](C)(C)CC3`, the Potency result in test [1], in test [4], in test [2] and in test [3] was “inactive” each time.

On to `O=c1cc[nH]c(=S)[nH]1`, for which the Potency entry in test [1], in test [4] and in test [3] was “inactive” in each case.

In the case of `Cc1ccc2nc(N)[nH]c(=O)c2c1Sc1ccncc1`, the Potency was 7.76 µM (active) and 10.7 µM (active) in test [1]; 2.3 µM (active) in test [2].

In the case of `CCCCC(CC)COC(=O)c1ccccc1O` (centres undefined), the Potency entry in test [1], in test [4], in test [2] and in test [3] was “inactive” in each case.

Take `CC1(C)Oc2ccc(C#N)cc2[C@@H](N2CCCC2=O)[C@@H]1O`: the Potency result in test [1], in test [4], in test [5], in test [6] and in test [7] was “inactive” throughout.

For `O=C1N=C(O)CN1/N=C/c1ccc(-c2ccc([N+](=O)[O-])cc2)o1`, the Potency result (in test [1]; in the test with Papain (Carica papaya); in test [2]; in test [3]) was “inactive” each time.

Take `Cc1cccc(Nc2cc(Cl)nc(SCC(=O)O)n2)c1C`: the Potency entry in test [1], in test [2] and in test [3] was “inactive” throughout.

Consider `CC(=O)Nc1ccc(/C=N/NC(N)=S)cc1`, for which the Potency result in test [1] was “inactive”. Also, the Potency in test [2] was 21.1 µM (active); in test [3], 16.8 µM (active).

Take `CC1(C)OC(=O)NC1=O`: the Potency result in test [1], in test [4], in test [2] and in test [3] was “inactive” each time.

With `CCN(CC)CCNC(C(=O)OCCC(C)C)c1ccccc1` (centres undefined), the Potency in test [1] is 0.776 µM (active). Besides, the Potency entry in test [4], in test [2] and in test [3] was “inactive” each time.

For `c1ccc(CN(CC2=NCCN2)c2ccccc2)cc1`, the Potency in test [1] is 1.74 µM (active). In addition, the Potency entry in test [2] and in test [3] was “inactive” throughout.

`NC(=O)c1ncn([C@@H]2O[C@H](CO)[C@@H](O)[C@H]2O)n1`: the Potency result (in test [1]; with Papain (Carica papaya)) was “inactive” in each case. In addition, the Potency in test [3] was 14.8 µM (active).

As for `NC(=O)N/N=C/c1ccc([N+](=O)[O-])o1`, the values for the Potency in test [1] and in test [3] were 13.4 µM (active) and 24.3 µM (active), respectively. Moreover, in test [4], the Potency result was “inactive”.

With `NC(=O)NC(=O)Cc1ccccc1`, the Potency result in test [1], in test [4], in test [2] and in test [3] was “inactive” throughout.

Take `O=C(O)COc1nn(Cc2ccccc2)c2ccccc12`: the Potency result in test [1], in test [2] and in test [3] was “inactive” in each case.

Consider `O=C1OC(OC(=O)c2cccnc2Nc2cccc(C(F)(F)F)c2)c2ccccc21` (centres undefined), for which the Potency result in test [1], in test [2] and in test [3] was “inactive” each time.

For the molecule `NC1CCN(c2cccc(Cl)n2)CC1`, the Potency in test [1] was 1.55 µM (active). The Potency result in test [4], in test [2] and in test [3] was “inactive” in each case.

With `NCCNCCNCCNCCN`, the activity change, negative = inhibition in test [1] was 12.4% [at 11.5 µM]; in test [4], 18.2% [at 11.5 µM]. Moreover, the activity change, negative = viability loss in test [2] was -1.38% [at 9.23 µM]. For the same molecule, in test [3], the activity change, negative = cell killing is -16.9% [at 9.23 µM].
